What is called Kd is the free concentration of one partner at which half of the binding sites on the other are occupied at equilibrium, for simple one-to-one binding.

SMILES strings stand for the structures.
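Further: kd values determined as follow-up on hits from a single-replicate KINOMEscan panel screen.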

The test system of this assay is T1, MEK5.
T1 construct: gene MAP2K5
Regarding `O=C(CCO)NCCn1ccc2ncnc(Nc3ccc(Oc4cccc(C(F)(F)F)c4)c(Cl)c3)c21`, the Kd stood at 15 nM. To `COc1ccc(-c2oc3ncnc(N)c3c2-c2ccc(OC)cc2)cc1` [SB-589132] belongs 3000 nM; to `Cn1ccc2ncnc(Nc3ccc(Oc4cccc(Cl)c4)c(Cl)c3)c21`, 25 nM; to `Oc1ccc2ncnc(Nc3ccc(OCc4ccccc4)cc3)c2c1` [GI262866], 82 nM.
